Unmarked numbers belong to inactive results. For some of these results: Potency and affinity values are given separately. Active and inactive are the calls of the source. Unless noted, the rule behind the calls is not given here.

The nature of test [1]: antimalarial activity against Dd2 strain (AID 2302;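 active = growth inhibition above 50% at the single 2 µM test dose, taken to imply half-maximal potency below 2 µM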;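 note: 0% = DMSO untreated growth and 100% = chloroquine plus artemisinin killed control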). To be noted: P. falciparum Dd2 in RBCs, LDH growth readout, 72 h; at 2 µM; hits give high values.
A short description of test [2]: human hepatoma cell viability loss – ATP luminescence, cytotoxicity control for P. falciparum antimalarial project, primary screen (AID 2303;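 active = inhibition above 50%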;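 note: 0% = DMSO wells and 100% = digitonin-killed cells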). To be noted: HepG2 viability, 24-48 h, at 10 µM, hits give high values.
In test [3] the target is L-lactate dehydrogenase (Plasmodium falciparum (isolate CDC / Honduras)) (UniProt Q27743). Nature of the test: PfLDH activity inhibition – cell lysate, 3D7 strain, counter-screen for P. falciparum growth inhibition project (AID 2304).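 Note: 0% = vehicle and 100% = reference inhibitor.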 To be noted: P. falciparum 3D7 crude extract, LDH APAD/NBT absorbance; at 2 µM; hits give high values. A general note: A counterscreen serves to expose hits that act by an unwanted route or on another target.
L-lactate dehydrogenase (Plasmodium falciparum (isolate CDC / Honduras)), sequence (Q27743 whole entry, looked up): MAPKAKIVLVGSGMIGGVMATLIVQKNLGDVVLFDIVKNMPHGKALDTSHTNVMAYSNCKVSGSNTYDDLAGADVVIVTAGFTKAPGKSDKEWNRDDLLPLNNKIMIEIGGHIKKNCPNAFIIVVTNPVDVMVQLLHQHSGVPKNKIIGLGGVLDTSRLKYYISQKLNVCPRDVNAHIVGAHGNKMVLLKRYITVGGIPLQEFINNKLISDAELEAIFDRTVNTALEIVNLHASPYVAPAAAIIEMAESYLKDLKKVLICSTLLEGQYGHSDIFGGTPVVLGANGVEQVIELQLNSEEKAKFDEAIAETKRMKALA

The nature of test [4]: inhibition of 3D7 malaria parasite growth – strain 3D7 (AID 2306).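 Note: 0% = DMSO wells and 100% = chloroquine plus artemisinin control wells.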 To be noted: P. falciparum 3D7 erythrocytic growth, LDH absorbance, 72 h; at 2 µM; hits give high values.
Test [5] deals with Calcium-dependent protein kinase 1 (Plasmodium falciparum (isolate 3D7)) (UniProt P62344). Nature of the test: PfCDPK1 kinase inhibitors, biochemical, TCAMS library (AID 1159585; cut-off not given, nearly all actives have IC50 up to about 0.98 µM;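 note: inhibitors leave more ATP so luminescence rises with inhibition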). The following applies: recombinant PfCDPK1, Kinase-Glo ATP depletion luminescence. Background: Kinase-Glo measures the ATP left after a reaction by luminescence.
Calcium-dependent protein kinase 1 (Plasmodium falciparum (isolate 3D7)), sequence (P62344 whole entry, looked up): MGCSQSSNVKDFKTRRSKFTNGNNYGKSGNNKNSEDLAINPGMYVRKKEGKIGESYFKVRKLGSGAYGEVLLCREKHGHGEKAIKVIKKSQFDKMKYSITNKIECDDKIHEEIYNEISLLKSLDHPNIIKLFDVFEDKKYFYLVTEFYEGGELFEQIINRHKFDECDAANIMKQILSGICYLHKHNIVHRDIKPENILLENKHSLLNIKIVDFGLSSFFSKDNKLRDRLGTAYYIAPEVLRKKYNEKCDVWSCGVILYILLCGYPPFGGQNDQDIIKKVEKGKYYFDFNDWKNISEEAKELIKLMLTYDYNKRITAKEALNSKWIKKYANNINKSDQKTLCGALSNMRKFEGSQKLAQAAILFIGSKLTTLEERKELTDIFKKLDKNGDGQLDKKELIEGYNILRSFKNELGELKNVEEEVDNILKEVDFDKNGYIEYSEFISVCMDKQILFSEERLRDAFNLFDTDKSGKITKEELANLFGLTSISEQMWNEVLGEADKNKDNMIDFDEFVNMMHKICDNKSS
Test [6] deals with Plasmodium falciparum protein kinase 6 (PK6, PF3D7_1337100) (UniProt Q8IDW1). Briefly: PfPK6 kinase inhibitors, biochemical, TCAMS library (AID 1159586). The following applies: recombinant PfPK6, Kinase-Glo ATP depletion luminescence.
Plasmodium falciparum protein kinase 6 (PK6, PF3D7_1337100), sequence (Q8IDW1 1-305): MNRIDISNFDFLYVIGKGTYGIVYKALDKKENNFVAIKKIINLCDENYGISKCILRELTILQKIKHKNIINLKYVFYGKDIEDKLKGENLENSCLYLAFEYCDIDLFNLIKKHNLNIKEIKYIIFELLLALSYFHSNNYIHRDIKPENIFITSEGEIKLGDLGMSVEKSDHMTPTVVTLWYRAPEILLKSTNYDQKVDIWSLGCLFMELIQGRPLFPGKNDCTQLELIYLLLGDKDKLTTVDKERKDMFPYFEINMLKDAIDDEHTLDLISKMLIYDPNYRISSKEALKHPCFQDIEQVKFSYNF
Test [7] deals with Protein kinase 7 (PK7), Plasmodium falciparum 3D7 (PF3D7_0213400) (UniProt Q7YTF7). Nature of the test: inhibition of Plasmodium PK7 catalytic activity – biochemical, TCAMS antimalarial set, Kinase-Glo luminescence (AID 1159587). The following applies: recombinant PfPK7, Kinase-Glo ATP depletion luminescence.
Protein kinase 7 (PK7), Plasmodium falciparum 3D7 (PF3D7_0213400), sequence (Q7YTF7 1-343): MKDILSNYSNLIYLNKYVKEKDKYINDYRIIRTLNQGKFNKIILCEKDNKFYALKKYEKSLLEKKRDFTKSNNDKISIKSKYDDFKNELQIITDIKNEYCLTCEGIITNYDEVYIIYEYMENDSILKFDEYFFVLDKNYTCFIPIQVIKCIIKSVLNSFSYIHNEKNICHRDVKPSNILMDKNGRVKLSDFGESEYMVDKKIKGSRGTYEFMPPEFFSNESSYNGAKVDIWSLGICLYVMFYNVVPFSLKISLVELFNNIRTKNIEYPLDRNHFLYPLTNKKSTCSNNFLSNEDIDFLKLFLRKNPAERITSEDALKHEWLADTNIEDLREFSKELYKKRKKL
The target of test [8] is Calcium-dependent protein kinase 4 (Plasmodium falciparum (isolate 3D7)) (UniProt Q8IBS5). Briefly: PfCDPK4 kinase inhibitors, biochemical, TCAMS library (AID 1159588; cut-off not given, nearly all actives have IC50 up to about 0.91 µM). The following applies: recombinant PfCDPK4, Kinase-Glo ATP depletion luminescence.
Calcium-dependent protein kinase 4 (Plasmodium falciparum (isolate 3D7)), sequence (Q8IBS5 whole entry, looked up): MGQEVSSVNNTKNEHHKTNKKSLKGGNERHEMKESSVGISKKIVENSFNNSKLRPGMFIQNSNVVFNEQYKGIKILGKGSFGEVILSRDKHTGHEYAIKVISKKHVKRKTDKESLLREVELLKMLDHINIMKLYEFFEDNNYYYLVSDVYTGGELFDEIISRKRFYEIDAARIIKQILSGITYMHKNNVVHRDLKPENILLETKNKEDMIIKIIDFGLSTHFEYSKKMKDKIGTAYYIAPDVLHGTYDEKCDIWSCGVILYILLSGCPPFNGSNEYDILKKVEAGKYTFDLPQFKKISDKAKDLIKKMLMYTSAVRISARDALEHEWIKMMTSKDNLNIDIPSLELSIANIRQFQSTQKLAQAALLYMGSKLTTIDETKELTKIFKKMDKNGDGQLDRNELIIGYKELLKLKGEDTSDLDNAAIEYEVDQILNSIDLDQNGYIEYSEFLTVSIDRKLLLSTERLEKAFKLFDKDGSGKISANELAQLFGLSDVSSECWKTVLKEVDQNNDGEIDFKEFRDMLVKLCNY

A word on the inhibition: it is the relative decrease from the control value, in per cent. Consider `COc1cc(NC2=C(c3ccccc3)C(=O)c3ccccc32)ccn1`, for which the growth inhibition in test [1] and in test [4] was 96% (active) throughout. Besides, the values for the inhibition in test [2] and in test [3] were 7% and 4%, respectively. For the same compound, the outcome in test [5], in test [6], in test [7] and in test [8] was inactive.
Regarding `COc1cc2nc(N3CC(C)N(C(=O)Cc4ccc(-c5ccccc5)cc4)C(C)C3)nc(N)c2cc1OC` (stereo not given), the growth inhibition in test [1] was 12%; in test [4], 100% (active). In addition, the inhibition in test [2] is 26%; in test [3] it was -5%. Moreover, the outcome in test [5], in test [6], in test [7] and in test [8] was inactive.
For `O=C(CCNc1ccnc(NCC2CCCCC2)n1)Nc1ccccc1`, the growth inhibition in test [1] was 48%; in test [4] it was 95% (active). Moreover, the inhibition in test [2] is 55% (active); in test [3] it was -3%. For the same compound, the outcome in test [5], in test [6], in test [7] and in test [8] was inactive.
Consider `CNCCNCc1cccc(-c2ccc(-c3nc4c(C)cccc4[nH]3)s2)c1`, for which the growth inhibition was 8% in test [1] and 92% (active) in test [4]. The inhibition in test [2] is 10%; in test [3] it was -6%. Further, the outcome in test [5], in test [6], in test [7] and in test [8] was inactive.
On to `O=C(Nc1cccc(-c2ccc(-c3nc4ccc(C(F)(F)F)cc4[nH]3)s2)c1)c1cnc[nH]1`, for which the growth inhibition in test [1] is 36%; in test [4], 89% (active). For the same compound, the inhibition was 55% (active) in test [2] and -3% in test [3]. Moreover, the result in test [5], in test [6], in test [7] and in test [8] was inactive.
Regarding `COc1ccc2nccc(NN=Cc3ccc(F)cc3)c2c1`, the values for the growth inhibition in test [1] and in test [4] were 54% (active) and 98% (active), respectively. For the same compound, the inhibition in test [2] is 2%; in test [3], -2%. For the same compound, the outcome in test [5], in test [6], in test [7] and in test [8] was inactive.
Turning to `CCCCCCNC(=O)C1Cc2c([nH]c3ccc(C)cc23)C2(CCN(Cc3ccccc3)CC2)N1` (stereo not given), the growth inhibition in test [1] is 25%; in test [4], 84% (active). The inhibition in test [2] is 25%; in test [3], 6%. Moreover, the result in test [5], in test [6], in test [7] and in test [8] was inactive.
With `COc1ccc(CNC2CCN(C)CC2)cc1-c1ccc(S(=O)(=O)NCc2ccccc2)s1`, the growth inhibition in test [1] and in test [4] was 101% (active) in each case. In addition, the inhibition was 62% (active) in test [2] and 0% in test [3]. Besides, the outcome in test [5], in test [6], in test [7] and in test [8] was inactive.
Consider `NC(=O)c1ccc(C(=O)Nc2cccc(-c3cccc(-c4nc5ccc(C(F)(F)F)cc5[nH]4)c3)c2)cc1`, for which the growth inhibition in test [1] was 36%; in test [4], 100% (active). The inhibition is 63% (active) in test [2] and -5% in test [3]. The result in test [5], in test [6], in test [7] and in test [8] was inactive.
For `COc1cc2c(cc1S(=O)(=O)c1ccc(NC(=O)c3cccc(C(F)(F)F)c3)cc1)CCN(C)CC2`, the growth inhibition in test [1] is 25%; in test [4] it was 92% (active). Also, the inhibition in test [2] was 18%; in test [3], 3%. Besides, the result in test [5], in test [6], in test [7] and in test [8] was inactive.
As for `COc1ccc(-c2ccc(NC(=O)c3cccc(Cl)c3)c(F)c2)cc1CNC(C)C`, the growth inhibition is 14% in test [1] and 93% (active) in test [4]. Moreover, the inhibition in test [2] is 19%; in test [3], -5%. The outcome in test [5], in test [6], in test [7] and in test [8] was inactive.
As for `CCCCC1(c2ccc(F)cc2)NC(=O)N(CC(=O)c2cc(C)n(Cc3ccco3)c2C)C1=O` (stereo not given), the growth inhibition was 28% in test [1] and 82% (active) in test [4]. The inhibition in test [2] is 6%; in test [3], -3%. Moreover, the result in test [5], in test [6], in test [7] and in test [8] was inactive.
As to `O=C(Cc1ccccc1)NC1(c2ccccc2)CCN(CCc2c[nH]c3ccc(F)cc23)CC1`, the growth inhibition in test [1] is 62% (active); in test [4], 87% (active). The inhibition in test [2] is 29%; in test [3] it was 2%. Also, the result in test [5], in test [6], in test [7] and in test [8] was inactive.
Take `CCN(CC)C(=NCCCCCCN=C(/N=C(\N)c1ccc(Cl)cc1)N(CC)CC)/N=C(\N)c1ccc(Cl)cc1`: the growth inhibition in test [1] was 99% (active); in test [4] it was 97% (active). Besides, the inhibition in test [2] and in test [3] was 1% each time. The result in test [5], in test [6], in test [7] and in test [8] was inactive.
As for `O=C1C2=C(Nc3ccccc3SC2c2cccs2)c2ccccc21` (stereo not given), the growth inhibition is 93% (active) in test [1] and 96% (active) in test [4]. The inhibition in test [2] is 8%; in test [3], 5%. Further, the outcome in test [5], in test [6], in test [7] and in test [8] was inactive.
As for `COc1ccc(-c2ccc(NC(=O)c3ccc(Cl)cc3)cc2)cc1CN1CCNCC1`, the results for the growth inhibition in test [1] and in test [4] were 24% and 99% (active), respectively. Further, the inhibition is 14% in test [2] and 5% in test [3]. For the same compound, the outcome in test [5], in test [6], in test [7] and in test [8] was inactive.
`CC(C)C1C(O)=C(c2ccc3ccccc3c2)C(=O)N1Cc1ccsc1` (stereo not given): the figures for the growth inhibition in test [1] and in test [4] were 82% (active) and 88% (active), respectively. Moreover, the values for the inhibition in test [2] and in test [3] were 11% and 3%, respectively. Further, the outcome in test [5], in test [6], in test [7] and in test [8] was inactive.
As for `COc1c(I)cc(Cc2cnc(N)nc2N)cc1I`, the growth inhibition in test [1] is 0%; in test [4] it was 91% (active). Moreover, the inhibition was 5% in test [2] and -8% in test [3]. For the same compound, the outcome in test [5], in test [6], in test [7] and in test [8] was inactive.
As to `CCCCc1ccc(CCNCCCCCCNCCc2ccc(O)c(O)c2)cc1`, the growth inhibition in test [1] is -1%; in test [4], 100% (active). Also, the inhibition is 45% in test [2] and 5% in test [3]. Besides, the outcome in test [5], in test [6], in test [7] and in test [8] was inactive.
`CCNc1cc(C(=O)N[C@@H](Cc2ccccc2)[C@H](O)CNC(C)(C)CC(C)(C)C)c(F)c(N2CCCCS2(=O)=O)c1`: the figures for the growth inhibition in test [1] and in test [4] were 63% (active) and 94% (active), respectively. Moreover, the inhibition in test [2] is 8%; in test [3], -1%. In addition, the result in test [5], in test [6], in test [7] and in test [8] was inactive.

The record behind these values is PubChem BioAssay.
